For assay [1], the target named is Cellular tumor antigen p53 (Homo sapiens) (UniProt P04637). The experiment in a line: TOX21_p53_BLA_p2_ratio: Tox21 HCT-116 p53 Agonism Beta-lactamase Assay, Ratio, Phase 2 (AID 2283592). Summed up: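 An inducible beta-lactamase reporter in HCT116 cells signals p53 pathway activation. After 16 h chemical exposure at 37C, cells load CCF4-AM substrate for 2 h at room temperature; activity is the cleaved/uncleaved emission ratio relative to DMSO.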

Assay [2] has the same target. The experiment in a line: TOX21_p53_BLA_p3_ratio: Tox21 HCT-116 p53 Agonism Beta-lactamase Assay, Ratio, Phase 3 (AID 2283596). Summed up:
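HCT116 p53-bla cells (4000/well) given compound in DMSO (217-fold dilution) after 5 h, incubated 16 h at 37C. CCF4-AM substrate 2 h at room temperature; 460/530 nm emission ratio, gain fitted against DMSO.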

Assay [3] can be described thus: TOX21_p53_BLA_p4_viability: Viability Assessment in the Tox21 HCT-116 p53 Agonism Beta-lactamase Assay, Phase 4 (AID 2283597).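 Note: hits lower the luminescence signal meaning cytotoxicity.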 The method, boiled down: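 Compound exposure of HCT116 cells lasts 16 h at 37C, 5% CO2, with DMSO stocks diluted 217-fold. Cellular ATP is then quantified by CellTiter-Glo luminescence after 30 min at room temperature.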
Assay [4] has as its target Cellular tumor antigen p53 (Homo sapiens) (UniProt P04637). The experiment in a line: TOX21_p53_BLA_p5_ratio: Tox21 HCT-116 p53 Agonism Beta-lactamase Assay, Ratio, Phase 5 (AID 2283599). Summed up: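 HCT-116 cells carrying a p53-inducible beta-lactamase reporter were seeded at 4000 cells/well and dosed after 5 h with compound in DMSO (217-fold dilution). After 16 h at 37C, CCF4-AM substrate was added for 2 h, and the 460/530 nm emission ratio was scored as gain-of-signal versus DMSO.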

The target is the same in assay [5]. The experiment in a line: TOX21_p53_BLA_p4_ratio: Tox21 HCT-116 p53 Agonism Beta-lactamase Assay, Ratio, Phase 4 (AID 2283601). The method, boiled down:
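HCT116 cells carrying an inducible beta-lactamase reporter were plated at 4000 cells/well, rested 5 h, then exposed to compounds in DMSO (217-fold dilution) for 16 h at 37C. CCF4-AM substrate was loaded 2 h at room temperature; 460/530 nm emission ratio scored gain-of-signal versus DMSO.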

A short description of assay [6]: TOX21_p53_BLA_p5_viability: Viability Assessment in the Tox21 HCT-116 p53 Agonism Beta-lactamase Assay, Phase 5 (AID 2283600). The method, boiled down: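 Counter-readout for cytotoxicity: ATP-dependent luminescence from CellTiter-Glo, read in the beta-lactamase wells after 30 min at RT, following a 16 h compound exposure at 37C.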

Records with an inconclusive call do not appear. Calls of active or inactive are those of the source. Rule for the calls: active = hit-call score of the fitted dose curve at least 0.9, where 1 is the maximum; inconclusive = response in the unintended direction; inactive = score below 0.9.

Sequence of Cellular tumor antigen p53 (Homo sapiens) (P04637 whole entry, looked up): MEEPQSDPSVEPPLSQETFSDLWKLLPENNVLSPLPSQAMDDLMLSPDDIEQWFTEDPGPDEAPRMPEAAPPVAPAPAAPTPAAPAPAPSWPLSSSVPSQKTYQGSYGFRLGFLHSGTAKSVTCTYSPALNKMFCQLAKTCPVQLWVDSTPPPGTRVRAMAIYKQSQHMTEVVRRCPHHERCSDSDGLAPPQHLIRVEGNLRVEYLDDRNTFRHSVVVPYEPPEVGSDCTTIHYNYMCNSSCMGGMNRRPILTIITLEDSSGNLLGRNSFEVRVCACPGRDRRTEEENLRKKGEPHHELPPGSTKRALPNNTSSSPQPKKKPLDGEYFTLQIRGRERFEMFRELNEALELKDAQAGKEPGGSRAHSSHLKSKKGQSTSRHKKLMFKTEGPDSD

Take `c1ccc2c(c1)OCC(C1=NCCN1)O2` (stereo not given): the result in assay [1], in assay [2], in assay [3], in assay [4] and in assay [5] was inactive.
For the compound `NC1=NC(=O)N2CC12` (stereo not given), the result in assay [1], in assay [2], in assay [3], in assay [4] and in assay [5] was inactive.
What is called AC50 is the concentration giving half of the maximal activity seen. Regarding `Cn1c(CCCC(=O)O)nc2cc(N(CCCl)CCCl)ccc21`, the AC50 in assay [1] is 27.1 µM (active); in assay [2], 31.3 µM (active); in assay [4], 33.1 µM (active); in assay [5], 32.4 µM (active). The compound was classed as inactive in assay [3].
With `C[C@@H]([C@H](O)c1ccccc1)N(C)C`, the outcome in assay [1], in assay [2], in assay [3], in assay [4], in assay [6] and in assay [5] was inactive.
As for `N#CC(Cl)Cl`, the outcome in assay [1], in assay [2], in assay [3], in assay [4], in assay [6] and in assay [5] was inactive.
Regarding `CN(C)CCc1c[nH]c2ccc(O)cc12`, the outcome in assay [1], in assay [2] and in assay [4] was inactive.
Turning to `O=c1[nH]cc(N(CCCl)CCCl)c(=O)[nH]1`, the result in assay [1], in assay [3], in assay [4] and in assay [5] was inactive. For the same compound, the AC50 in assay [2] is 23 µM (active).
Consider `Oc1ccc2c3c1O[C@H]1[C@@H](O)C=C[C@H]4[C@@H](C2)NCC[C@@]341`, for which the outcome in assay [1], in assay [2], in assay [3], in assay [4] and in assay [5] was inactive.

Source of the values: PubChem BioAssay (EPA / NIEHS).
